Among the test systems are HT29 colon; SNB-75 CNS; SNB-19 CNS; U251 CNS; PC-3 prostate; SK-MEL-5 melanoma; UACC-62 melanoma; LOX IMVI melanoma; SK-MEL-28 melanoma.
Common to all, as to assay: NCI-60 one-dose screen, 48 h (100 = growth as untreated, 0 = no growth, -100 = all killed)
Holding throughout (conditions): 10 µM unless noted

About 83,000 compounds went through this panel and 20% of them were active in at least one assay; those are over-represented in the sample as a whole.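 For each line, cells grew in 96-well plates with the test compound present at a single concentration for 48 hours.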 Unmarked numbers belong to inactive results. Activity calls are given as the source filed them. How the source made its calls: active means growth percent below 10; inactive means the rest.

Regarding `O=C(O)c1ccc(CO)o1`, the growth in the test on HT29 colon is 106%; with SNB-75 CNS, 90.7%; in the test with SNB-19 CNS it was 103%; in the test with U251 CNS, 91.8%; in the test with PC-3 prostate, 105%; in the test on SK-MEL-5 melanoma, 107%. The growth was 101% in the test with UACC-62 melanoma, 109% with LOX IMVI melanoma and 103% with SK-MEL-28 melanoma.

On to `C/C(=N\NC(=O)Cn1c(-c2ccc(S(C)(=O)=O)cc2)nc2cc(Cl)ccc21)c1ccc(Cl)cc1`, for which the growth is 79.7% in the test on HT29 colon; 69.7% in the test on SNB-75 CNS; 84.3% with SNB-19 CNS; 79.7% in the test with U251 CNS; 49.2% in the test with PC-3 prostate; 84.2% in the test with SK-MEL-5 melanoma. Further, the growth with UACC-62 melanoma is 76.2%; with LOX IMVI melanoma, 89.4%; in the test on SK-MEL-28 melanoma, 90%.

On to `COc1cc(-c2ncn(/C=C\c3nnco3)n2)cc(C(F)(F)F)c1`, for which the growth in the test on SNB-75 CNS was 4.47% (active); with SNB-19 CNS it was 23.3%; in the test with U251 CNS, 14.7%; in the test with PC-3 prostate, 33.6%; in the test with SK-MEL-5 melanoma it was -11.8% (active); with UACC-62 melanoma, 13.2%. Also, the growth with LOX IMVI melanoma is -27.3% (active); with SK-MEL-28 melanoma, 6.79% (active).

Turning to `NC(=O)CC1(O)C=C(Br)C(=O)C(Br)=C1`, the growth with HT29 colon is 75.8%; with SNB-75 CNS, 76.4%; with SNB-19 CNS it was 106%; in the test on U251 CNS, 95.6%; in the test on SK-MEL-5 melanoma, 92.7%; in the test with UACC-62 melanoma, 108%. The growth in the test with LOX IMVI melanoma was 86.1%; with SK-MEL-28 melanoma it was 21.5%.

For the compound `CN1CCN(C(=O)[C@]23CCC(C)(C)C[C@@H]2C2=CC[C@@H]4[C@@]5(C)Cc6c([nH]c7ccccc67)C(C)(C)[C@@H]5CC[C@@]4(C)[C@]2(C)CC3)CC1`, the growth with HT29 colon was 71.3%; in the test on SNB-75 CNS, 56.6%; with SNB-19 CNS it was 91.8%; in the test with U251 CNS, 78.3%; in the test on PC-3 prostate, 64.8%; in the test with SK-MEL-5 melanoma, 94%. For the same compound, the growth in the test with UACC-62 melanoma is 95.9%; in the test on LOX IMVI melanoma, 77.4%; in the test on SK-MEL-28 melanoma, 89.6%.

Regarding `CS(=O)(=O)c1ccc(-c2nc3cc(Cl)ccc3n2CC(=O)N/N=C/c2ccc(Cl)cc2)cc1`, the growth was 36.2% with HT29 colon; 42.1% with SNB-75 CNS; 51.3% in the test with SNB-19 CNS; 30.5% in the test with U251 CNS; 45.5% in the test on PC-3 prostate; 23.1% with SK-MEL-5 melanoma. In addition, the growth was 56.2% in the test with UACC-62 melanoma, 30.7% in the test on LOX IMVI melanoma and 43.6% in the test on SK-MEL-28 melanoma.

Take `COc1ccccc1C(=O)NC(=S)Nc1ccc(-c2nc3ccccc3[nH]2)cc1`: the growth with HT29 colon was 14.8%; in the test on SNB-75 CNS, -62.7% (active); in the test with SNB-19 CNS, 84%; with U251 CNS, 29.3%; in the test with PC-3 prostate it was 86%; with SK-MEL-5 melanoma it was 25.8%. The growth with UACC-62 melanoma is 109%; in the test on LOX IMVI melanoma, 20%; in the test with SK-MEL-28 melanoma, 69.5%.

`O=C(CCc1nc(-c2cccc(Cl)c2)no1)Nc1ccccn1`: the growth in the test with HT29 colon was 106%; in the test on SNB-75 CNS, 93.7%; in the test on SNB-19 CNS, 97.6%; in the test with U251 CNS it was 111%; with PC-3 prostate, 97.4%; in the test with UACC-62 melanoma it was 91%. Also, the growth in the test on LOX IMVI melanoma is 97.3%; in the test on SK-MEL-28 melanoma it was 99.5%.

`CCCCCCCCN(CCCCCCCC)C(=N)c1ccnc2ccccc12`: the growth is -87.1% (active) with HT29 colon; -95.7% (active) with SNB-75 CNS; -70.8% (active) in the test with SNB-19 CNS; -95.6% (active) with U251 CNS; -88.7% (active) with PC-3 prostate; -96.6% (active) in the test with SK-MEL-5 melanoma. Also, the results for the growth in the test on UACC-62 melanoma, in the test with LOX IMVI melanoma and in the test with SK-MEL-28 melanoma were -74.5% (active), -100% (active) and -86% (active), respectively.

As to `CC(C)n1nc(C#Cc2cccc3cc(-c4cccc(C(F)(F)F)c4)ncc23)c2c(N)ncnc21`, the growth is 29.7% in the test on HT29 colon; -4.27% (active) with SNB-75 CNS; 99.6% with SNB-19 CNS; 63.6% in the test with U251 CNS; 59.6% in the test with PC-3 prostate; 85.1% in the test with SK-MEL-5 melanoma. For the same compound, the growth is 66.6% in the test with UACC-62 melanoma, 58.1% in the test with LOX IMVI melanoma and 83.3% in the test on SK-MEL-28 melanoma.

Turning to `O=S(=O)(NCCNc1cc(-c2c(-c3cccc(O)c3)nc3sccn23)ccn1)c1ccc(Cl)cc1`, the growth in the test on HT29 colon was 65.7%; in the test on SNB-75 CNS, 8.44% (active); in the test with SNB-19 CNS, 72.7%; with U251 CNS, 65.9%; in the test on PC-3 prostate, 49.3%; in the test on SK-MEL-5 melanoma it was 30.7%. Besides, the growth with UACC-62 melanoma is 64.8%; in the test on LOX IMVI melanoma it was 63.2%; in the test with SK-MEL-28 melanoma it was 95.7%.

Regarding `O=C1Nc2ccccc2/C1=N/N=C/c1ccsc1`, the growth was 112% with HT29 colon; 87.8% in the test on SNB-75 CNS; 95.5% with SNB-19 CNS; 104% with U251 CNS; 107% in the test on PC-3 prostate; 101% in the test on SK-MEL-5 melanoma. The growth with UACC-62 melanoma was 93%; in the test with LOX IMVI melanoma, 95.1%; with SK-MEL-28 melanoma, 110%.

As for `N=C(N)c1ccc(-c2ccc(-c3ccc(Cl)c(Cl)c3)o2)cc1`, the growth is -20.3% (active) in the test with HT29 colon; 78.6% with SNB-75 CNS; 25.4% in the test with SNB-19 CNS; -36.9% (active) in the test with U251 CNS; 47.4% with PC-3 prostate; 83.5% in the test on SK-MEL-5 melanoma. Further, the growth with UACC-62 melanoma is 93.5%; in the test on LOX IMVI melanoma it was -96% (active); with SK-MEL-28 melanoma, 59.7%.

Take `O=C(CCl)N1c2cccc3cccc(c23)N(C(=O)CCl)C1c1cn(-c2ccccc2)nc1-c1cccc([N+](=O)[O-])c1`: the growth with HT29 colon was 44.9%; in the test with SNB-75 CNS, 85.1%; in the test on SNB-19 CNS, 97.3%; with U251 CNS, 85%; with PC-3 prostate, 97.1%; with SK-MEL-5 melanoma, 98.9%. Besides, the growth with UACC-62 melanoma was 86.8%; with LOX IMVI melanoma, 26.6%; with SK-MEL-28 melanoma it was 106%.

As for `COc1cc2c(cc1OC)-c1ccc3cc4c(cc3c1N(CCCN1CCCCC1)C2)OCO4`, the growth in the test with HT29 colon was 25.4%; with SNB-75 CNS, 51.3%; with SNB-19 CNS, 42.6%; in the test with U251 CNS, 42.1%; in the test with PC-3 prostate it was 29.3%; in the test with SK-MEL-5 melanoma, 44.9%. For the same compound, the growth is 59.2% in the test with UACC-62 melanoma, 32.5% with LOX IMVI melanoma and 80.4% in the test with SK-MEL-28 melanoma.
